# PLK1 PBD inh – blocks phosphopeptide binding to human PLK1 polo-box domain. Plk1 PBD binding of FITC phosphopeptide, fluorescence polarization. P53350. 360,000 tested, 2.8% active. Potency, µM, for the others: max response, negative = inhibition, hits mostly inhibitors; note: potency is the fitted concentration of half-maximal effect; series mostly up to about 57 µM; % is set by controls: 0 for no effect and ±100 for the full control effect; nearly all actives have a fitted effect of over 65% in size
# KCNH2 3.1 inh – KCNH2 3.1 (human) potassium channel inhibition | U2OS KCNH2 3.1, thallium flux FluxOr; hits give low values | activity change, % (tested at about 1.8 µM) | 340,000 tested, 0.95% active;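 active = maximum activity change below -70%; inconclusive = maximum activity change from -70% to -50%; inactive = maximum activity change above -50%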;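 note: thallium influx rate constant from kinetic fluorescence after stimulation buffer; % is set by controls: 0 for no effect and ±100 for the full control effect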
#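 Normalized rate constant (relative to positive and negative DMSO controls) derived from a 2 min kinetic fluorescence read after stimulation; U2OS cells expressing the 3.1 isoform via virus at 1.77 x 10^8 /mL.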
# CBFb-RUNX1 inh – inhibitors of human CBF-beta and RUNX1 interaction. Q01196+Q13951. AlphaScreen CBFb-His/RUNX1-biotin binding, biochemical. Potency, µM (highest dose often 59.8 µM), for the others: top-dose activity, negative = inhibition, usual class: inhibitors. 230,000 tested, under 10 active; note: % of control where 0% means no effect
#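 Inhibition was taken as any reduction in AlphaScreen signal from the CBF-beta–RUNX1 pair (His and biotin tags, 30 nM each), measured after compound (15 min) and bead (90 min) incubations at room temperature.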
# KCNH2 WT inh – blocks the wildtype human KCNH2 potassium channel. Q12809. U2OS, BacMam KCNH2, thallium flux FluxOr; hits give low values. activity change, % at 1.84 µM. 340,000 tested, 0.37% active. AID 720551;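 active = maximum activity change below -70%; inconclusive = maximum activity change between -70% and -50%; inactive = maximum activity change above -50%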; note: % is set by controls: 0 for no effect and ±100 for the full control effect
#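 U2OS cells transduced with wild-type KCNH2 virus are loaded with FluxOr dye for 45 min, and thallium flux is measured in kinetic reads before and after stimulation buffer. Rate constants are normalized to DMSO controls.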
# VDR inh – vitamin D3 receptor (human) inhibition; P11473; VDR-SRC2-3 peptide fluorescence polarization, 2 h; Potency, µM, for inactives: max response, negative = inhibition, most hits filed as inhibitors; 400,000 tested, 0.93% active; note: potency is the fitted concentration of half-maximal effect; % is set by controls: 0 for no effect and ±100 for the full control effect
#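 VDR–SRC2-3 interaction, FP format. Cmpds 23 nl via pintool, brief spin, 2 h ambient incubation.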
# MBNL1-CUG inh – blocks human MBNL1 binding to CUG repeat RNA; Q9NR56; TR-FRET MBNL1-His/biotin-(CUG)12 binding, 665/545 ratio; Potency, µM (titrated, usually from 57.5 µM), for the others: at the top dose activity change, negative = inhibition, most hits filed as inhibitors; 280,000 tested, 0.036% active; AID 2675; active = well fitted inhibition curve with a large enough effect in the signal ratio, with a control signal flat, not every such curve was filed as active; inconclusive = small, poorly fitted or top-dose-only effect, or effect the other way, or a change in a side signal; inactive = no such curve, though single readings can be large or run the other way; the % refers to the signal ratio; note: potency is the fitted concentration of half-maximal effect; % is set by controls: 0 for no effect and ±100 for the full control effect
#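 Compounds (final 92 nM to 58 uM) are added to His-tagged MBNL1 and biotin-(CUG)12, then terbium anti-His antibody and streptavidin-XL665 (5 nM final). After 60 min at room temperature, the 665/545 nm ratio is read.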
# * marks the source's active call; other numbers are inactive results; ? = inconclusive; . = no result given; [ ] = dose if it differs, or a comment. Shown are actives, neighbours in structure and some others; about 3.8% of the full set was active somewhere. Unless noted, calls come from the whole dose curve; as a rule, active = well fitted curve in the direction sought with a large enough effect; inconclusive = small, poorly fitted or top-dose-only effect, or another doubt; inactive = no such curve, though single readings can be large; an effect the other way counts as inactive or inconclusive.
SMILES,PLK1 PBD inh,KCNH2 3.1 inh,CBFb-RUNX1 inh,KCNH2 WT inh,VDR inh,MBNL1-CUG inh
CCN(CC)C1=CC2=CC(=C(C#N)C#N)CCC2CC1 (centres undefined),-99%,-97*,7%,-50,-17%,?
CC(=O)Nc1ccc(NC(=O)c2nc(S(=O)(=O)Cc3cccc(C)c3)ncc2Cl)cc1,13µM*,36,.,-5,?,?
COc1ccccc1-n1c(SC)nc2c(sc(=S)n2-c2ccccc2)c1=O,1%,1,.,-8,18%,-4%
C[C@H](O)[C@H](O)[C@H]1CNc2nc(N)[nH]c(=O)c2N1,27µM*,10,.,5,79µM*,.
CCN(CC)CCNC(=O)c1cc2c(-c3ccc(Cl)cc3)nn(C)c2s1,-6%,15,1%,17,-21%,-20%
COc1ccc(Cl)cc1S(=O)(=O)n1ccnc1C(C)C,-11%,-83*,0%,2,-27%,-16%
Cc1cccc(CCNC(=O)c2cnc3c(C)cccn3c2=O)c1,.,.,.,.,15%,.
Cc1ccc(C2C(C(=O)c3cc4ccccc4o3)=C(O)C(=O)N2c2cc(C)on2)cc1 (centres undefined),19µM*,-10,.,-2,79µM*,38%
COc1ccc(NCc2cc3ccc(OC)cc3n(CC(=O)Nc3cccc(OC)c3)c2=O)cc1,.,.,.,.,3%,.
COc1ccc(C(=S)N(C)C)cc1OC,19µM*,-10,2%,-2,?,-8%
Clc1ccc(-c2cc(C3CCNCC3)[nH]n2)cc1,-3%,-48,-22%,0,-4%,.
CCCn1c(=O)c(C(=O)NCc2ccccc2)c(O)c2ccccc21,12µM*,7,.,-9,?,2%
COc1ccc(-c2ccc3c(c2)S(=O)(=O)c2cccc(C(=O)NC4CCCC4)c2C3=O)cc1OC,3%,15,.,6,-13%,.
CC1(C)Cc2c(C#N)c(SCc3ccccc3)nc(N3CCOCC3)c2CO1,-3%,?,1%,-4,17%,4%
COc1ccc(NC(=O)Nc2c(C)n(C)n(-c3ccccc3)c2=O)cc1,2%,-2,4%,-6,4%,-2%
CCc1cc2c(cc3c(=O)n(CC(=O)NC4CCC(C)CC4)ncn32)s1 (centres undefined),.,.,.,.,9%,.
Cc1ccccc1Cn1cnc2c(nnn2Cc2ccc(F)cc2)c1=O,-4%,.,6%,-11,89µM*,2%
O=C1[C@H]2CCC=C[C@H]2[C@H](c2ccccc2Br)N1Cc1ccccc1,-14%,-8,12%[89.1 µM],1,56µM*,.
O=C(CSc1nc2ccsc2c(=O)n1Cc1ccc(F)cc1)NCc1ccc(Cl)cc1,.,.,.,.,4%,.
CN(C)c1ccc2c3c(cccc13)C(=O)N(c1ccccc1)C2=O,.,.,?,.,.,7%
CCOc1ccc(NC(=O)CSc2nc(-c3ccccc3)c3cc(OCC)ccc3n2)cc1,.,.,.,.,-8%,.
CCOc1ccccc1N(C)C(=O)Cn1nc(Cc2ccncc2)c2ccccc2c1=O,.,.,.,.,-12%,.
Cc1ccc(OCCCCn2c(CCNC(=O)C3CCCCC3)nc3ccccc32)cc1,.,.,.,.,-14%,.
O=C(O)Cn1cc(C(=S)N2CCOCC2)c2ccccc21,24µM*,-6,4%,1,?,-1%
O=[N+]([O-])c1ccc(NC2CCN(Cc3ccccc3)CC2)c([N+](=O)[O-])c1,2%,-96*,-26%,-74*,-6%,?
COc1cc(-c2nnc(SCCOc3ccc(C)c(Cl)c3)o2)cc(OC)c1OC,.,.,.,.,16%,.
Cc1nc(N2CCN(c3ccccn3)CC2)c2c(C)c(C(=O)Nc3ccc(Br)cc3C)sc2n1,1%,-99*,.,-42,-1%,2%
O=C(Nc1ccc2nccnc2c1)Nc1ccccc1Cl,24µM*,-30,.,-6,?,15%
O=[N+]([O-])c1cccc(CNC2CCCCCC2)c1,-9%,-1,3%,6,-7%,23%

# Assay outcomes: PubChem, National Center for Advancing Translational Sciences (NCATS)
